# GALR2 blocker: GALR2 antagonists in receptor-expressing cells, primary screen; hit rate 0.39% among 140,000; Galanin receptor type 2 (Homo sapiens), O43603; antagonist mode; AID 828, 2007; inhibition, % at 4 µM;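 further: cells stimulated with galanin 1-16 at roughly its EC80; 0% = agonist challenge control and 100% = basal control without agonist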
# Target sequence (O43603 whole entry, looked up): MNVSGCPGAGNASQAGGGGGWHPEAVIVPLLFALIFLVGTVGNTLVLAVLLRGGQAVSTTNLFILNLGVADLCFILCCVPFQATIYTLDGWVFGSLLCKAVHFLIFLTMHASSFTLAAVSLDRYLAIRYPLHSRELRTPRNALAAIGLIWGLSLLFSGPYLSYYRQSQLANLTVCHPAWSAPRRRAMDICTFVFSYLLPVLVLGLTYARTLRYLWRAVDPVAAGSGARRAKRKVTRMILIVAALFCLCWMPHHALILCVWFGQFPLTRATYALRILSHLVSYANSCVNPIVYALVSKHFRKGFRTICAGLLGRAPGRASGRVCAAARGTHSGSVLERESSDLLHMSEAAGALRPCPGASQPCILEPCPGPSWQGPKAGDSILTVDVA
# S1P2 ag: S1P2 receptor agonists, primary screen, cell-based; activation, % at 4.5 µM; S1P2-expressing cell line, agonist reporter read-out; Sphingosine 1-phosphate receptor 2 (Homo sapiens), O95136; hit rate 0.46% among 97,000; AID 729, 2007; in the data active means activation above about 16%;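 further: 0% = vehicle low control and 100% = maximal reference agonist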
# GALR2 ag: GALR2 receptor agonists, primary screen, cell-based. Galanin receptor type 2 (Homo sapiens), O43603. GALR2-expressing cells, agonist activation read-out. activation, % (test concentration not listed). hit rate 0.48% among 140,000. AID 803, 2007; in the data active means activation above about 5%, passing the limit was not always enough;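 further: 0% = vehicle buffer wells and 100% = reference agonist at full effect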
# S1P2 antag: human S1P2 receptor antagonists, primary screen, cell-based. hit rate 0.21% among 97,000. cell-based S1P2 antagonist assay, inhibition at 5 uM. inhibition, % at 5 µM. Sphingosine 1-phosphate receptor 2 (Homo sapiens), O95136. AID 736, 2007; in the data active means inhibition above about 45%;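 further: CRE beta-lactamase reporter cells expressing human S1P2 stimulated with S1P; 0% = agonist at EC80 alone and 100% = agonist plus reference antagonist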
# GALR2 blk conf: GALR2 antagonists, retest of hits, confirmation, cell-based; shares compounds with GALR2 blocker; GALR2-expressing cells, antagonist mode, inhibition; inhibition, % at 4 µM; hit rate 60% among 480; AID 866, 2007;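 further: cells stimulated with galanin at about its EC80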
# BLA inh counter: inhibitors of NFAT-driven beta-lactamase reporter, confirmation, counter-screen for GALR2 antagonist project, CHO NFAT-bla cells, FRET readout; shares compounds with GALR2 blocker; thapsigargin-stimulated; inhibition, % at 4.2 µM; hit rate 36% among 480; AID 867, 2007;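 active means inhibition above the mean inhibition across tested compounds plus 3 SD, cut at about 27% in these data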;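 further: 0% = 500 nM thapsigargin stimulated wells and 100% = unstimulated BSA only wells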
# Numbers without * were called inactive; / = no result shown; ! = not confirmed by another sample. Compounds with a hit are over-represented: about 1.2% of the library has one in this group of screens. Unless noted, no stated cut-off is given here; in the data, active means inhibition above about 27%; inactive means the rest.
SMILES,GALR2 blocker,S1P2 ag,GALR2 ag,S1P2 antag,GALR2 blk conf,BLA inh counter
O=C1C(Nc2ccccc2)=C/C(=N/S(=O)(=O)c2cccs2)c2ccccc21,88*,/,5.5*,/,67*,71*
N#Cc1ccc(-c2ccccc2)nc1SCC(=O)c1cc2ccccc2oc1=O,38*,-7,-1,30,21,19
COc1ccc(OC)c(NC=C2C(=O)OC3(CCCCC3)OC2=O)c1,50*,-3,0,-13,5,5
CCOc1ccc2nc(NC(=O)CCC(=O)c3cccs3)sc2c1,0,0,-1,-14,/,/
COc1ccc(N(C(=O)Cc2cccs2)C(C(=O)NC2CCCCC2)c2cccn2C)cc1OC (stereo unspecified),-15,-10,-2,-22,/,/
Cc1ccccc1N1C(S)=C(C#N)C(=O)NC12CCCCC2,-5,/,-1,/,/,/
CC(/C=N/n1c(-c2ccc(Cl)cc2)n[nH]c1=S)=C\c1ccco1,8,/,0,/,/,/
Cc1ccc(C(=O)O)cc1NC(=O)CN1C(=O)C2C3c4ccccc4C(Br)(c4ccccc43)C2C1=O (stereo unspecified),12,/,-2,/,/,/
CC(NC(=O)OC(C)(C)C)C(=O)Oc1cc2oc(=O)cc(-c3ccccc3)c2cc1Cl (stereo unspecified),32*,-8,1,46,29*,40*
Cc1sc2ncnc(NCCc3ccc(S(N)(=O)=O)cc3)c2c1C,37*,-1,2,63*,47*,8
COc1ccc(NC(=O)/C(Cl)=C(/Cl)S(=O)(=O)Cc2ccccc2)cn1,82*,-10,-2,104*,92*,92*
CCOc1ccc2c(c1)C(C)=CC(C)(C)N2C(=O)Nc1ccccc1,29*,1,-1,5,8,5
COc1cc2nc(C)sc2cc1SC,27*,/,-1,/,8,4
Cc1ccc(OCC(=O)N/N=C\c2ccncc2)c(C)c1,-24,/,1,/,/,/
Cc1ccc2nsnc2c1S(=O)(=O)NCCc1c(C)[nH]c2ccc(F)cc12,-8,0,-2,-24,/,/
COc1ccccc1NC(CC(=O)c1ccccc1)C(=O)OCC(=O)c1ccc(F)cc1 (stereo unspecified),-2,/,-1,/,/,/
O=S(=O)(NC1=NCCCCC1)c1ccc2ccccc2c1,6,/,0,/,/,/
Fc1ccc(SCCc2ccncc2)cc1,32*!,-5,-3,18,6,0
CCOC(=O)c1sc(Nc2ccccc2)nc1C,-7,0,0,-19,/,/
O=C(/C=C/c1ccco1)Nc1sc2c(c1C(=O)O)CCC2,0,1,-1,23,/,/
CCn1c(COc2ccc(=O)n(-c3ccccc3)n2)nnc1SCc1ccccc1C,1,-2,-1,14,/,/
Cc1cccc(C(=O)Nc2ccc(C(=O)/C=C/c3cccnc3)cc2)c1,31*,/,0,/,32*,7
COc1cccc(C(=O)c2sc(NC(C)C)nc2N)c1,40*,/,-3,/,10,-2
Cc1cc(Nc2ccccc2)nc(NCc2ccccc2)n1,42*,/,-1,/,50*,31*
COc1ccc(NC(=O)COC(=O)c2c3c(nc4ccccc24)CCCC3)cc1Cl,0,-8,-2,10,/,/
SMILES,GALR2 blocker,S1P2 ag,GALR2 ag,S1P2 antag,GALR2 blk conf,BLA inh counter
COc1cc(CNCCc2ccc(S(N)(=O)=O)cc2)ccc1OCc1ccc(Cl)cc1,-10,-8,-1,27,/,/
CC(=O)c1ccc(N2CCN(C(=O)COc3ccc(F)cc3)CC2)c(F)c1,28*,/,-2,/,8,-2
CCCCN(CCCNC(=O)c1ccc2nc(N3CCOCC3)sc2c1)Cc1ccccc1,-6,1,-1,-8,/,/
COCCCN(C(=O)c1ccco1)c1nc(-c2cc(OC)ccc2OC)cs1,85*,-2,-1,-3,5,12
Cn1c(C(=O)N2CCN(c3ncccn3)CC2)cc2c(=O)n(C)c3ccccc3c21,-8,1,-2,-4,/,/
O=C(O)Cc1sc(N/N=C\c2ccccc2)nc1-c1ccccc1,29*,/,-1,/,11,1
COc1cc(N2CCCC2)c(OC)cc1/C=C(/C#N)c1ccc(Br)cc1,63*,0,-3,23,11,17
COc1ccc(S(=O)(=O)NCC(c2cccnc2)N2CCN(c3ccccc3OC)CC2)cc1C (stereo unspecified),-11,-1,-2,14,/,/

# Screening data: PubChem BioAssay, The Scripps Research Institute Molecular Screening Center
